Columns and labels:
Conditions in all cases: concentration: 1 μM, replicates: in singlicate; n = 1
EPHA4 = system: EPHA4
EPHA5 = system: EPHA5
EPHA6 = system: EPHA6
EPHA7 = system: EPHA7
EPHA8 = system: EPHA8
EPHB1 = system: EPHB1
EPHB2 = system: EPHB2
EPHB3 = system: EPHB3
EPHB4 = system: EPHB4
EPHB6 = system: EPHB6
ERBB2 = system: ERBB2
ERBB3 = system: ERBB3
ERBB4 = system: ERBB4
ERK1 = system: T1, ERK1
T1 construct: gene MAPK3

ERK2 = system: T2, ERK2
T2 construct: gene MAPK1

ERK3 = system: T3, ERK3
T3 construct: gene MAPK6

ERK4 = system: T4, ERK4
T4 construct: gene MAPK4

ERK5 = system: T5, ERK5
T5 construct: gene MAPK7

ERK8 = system: T6, ERK8
T6 construct: gene MAPK15

ERN1 = system: ERN1
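Further: KINOMEscan kinase panel screen.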

Row | SMILES | %Inh (EPHA4) [%] | %Inh (EPHA5) [%] | %Inh (EPHA6) [%] | %Inh (EPHA7) [%] | %Inh (EPHA8) [%] | %Inh (EPHB1) [%] | %Inh (EPHB2) [%] | %Inh (EPHB3) [%] | %Inh (EPHB4) [%] | %Inh (EPHB6) [%] | %Inh (ERBB2) [%] | %Inh (ERBB3) [%] | %Inh (ERBB4) [%] | %Inh (ERK1) [%] | %Inh (ERK2) [%] | %Inh (ERK3) [%] | %Inh (ERK4) [%] | %Inh (ERK5) [%] | %Inh (ERK8) [%] | %Inh (ERN1) [%]
1 | Cl.c1ccc(-c2n[nH]cc2-c2ccnc(-c3ccc(CN4CCOCC4)cc3)c2)nc1 [GW776245] | 16 | 11 | 5 | 15 | 19 | 10 | 30 | 13 | 17 | 0 | 3 | 52 | 2 | 0 | 12 | 0 | 0 | 9 | 0 | 0
2 | Cc1cccc(-c2nc(-c3ccc(S(C)(=O)=O)cc3)sc2-c2ccnc(NCCc3ccccc3)c2)c1 | 0 | 0 | 15 | 0 | 0 | 0 | 10 | 0 | 0 | 0 | 0 | 3 | 0 | 0 | 0 | 19 | 7 | 5 | 14 | 0
3 | Cc1cccc(-c2nc(Nc3cccc(C(N)=O)c3)c3ccccc3n2)n1 [GW876019] | 10 | 0 | 0 | 3 | 7 | 9 | 8 | 15 | 50 | 0 | 23 | 50 | 15 | 0 | 0 | 22 | 0 | 0 | 11 | 17
4 | O=C(Nc1ccc2c(c1)OCO2)NC1CCN(c2ccnc(Nc3ccc(F)cc3)n2)C1 (stereo not shown) [GSK1379724] | 6 | 0 | 8 | 0 | 9 | 0 | 5 | 16 | 11 | 35 | 45 | 0 | 44 | 0 | 0 | 17 | 0 | 0 | 7 | 0
5 | Cc1c(Cn2ccn3c(=O)cc(N4CCOCC4)nc23)cccc1C(F)(F)F [GSK2289044] | 6 | 0 | 0 | 0 | 0 | 21 | 0 | 5 | 9 | 0 | 0 | 0 | 0 | 0 | 0 | 0 | 0 | 0 | 0 | 3
6 | COc1ccc(C2=C(Nc3cccc(C(=O)O)c3)C(=O)NC2=O)cc1 [SB-390765] | 21 | 7 | 16 | 0 | 10 | 5 | 9 | 20 | 9 | 19 | 0 | 0 | 0 | 0 | 7 | 19 | 1 | 10 | 7 | 21
7 | O=C(O)COc1ncnc2cc(-c3ccc4[nH]ncc4c3)sc12 | 0 | 42 | 4 | 0 | 0 | 0 | 0 | 0 | 7 | 47 | 0 | 0 | 15 | 0 | 24 | 0 | 0 | 1 | 3 | 15
8 | O=c1cc(N2CCOCC2)nc2n(Cc3cccc(Cl)c3Cl)ccn12 [GSK2286295] | 0 | 0 | 0 | 3 | 12 | 13 | 0 | 11 | 14 | 24 | 0 | 0 | 0 | 0 | 6 | 0 | 27 | 0 | 2 | 0
9 | Cc1ccc(-c2cc(-c3c[nH]nc3-c3ccccn3)ccn2)cc1 [GW684088] | 7 | 0 | 8 | 10 | 15 | 9 | 0 | 9 | 20 | 7 | 43 | 36 | 0 | 37 | 0 | 3 | 18 | 0 | 0 | 0
10 | COc1ccc(Nc2nccc(-c3cccc(NC(=O)c4cc5cc(F)ccc5[nH]4)c3)n2)cc1 [GSK1229782] | 6 | 0 | 11 | 10 | 26 | 32 | 14 | 25 | 32 | 25 | 58 | 29 | 34 | 13 | 17 | 17 | 24 | 28 | 0 | 2
11 | Cn1ccc2ncnc(Oc3ccc(NC(=O)Nc4ccccc4)cc3)c21 | 0 | 0 | 18 | 0 | 0 | 0 | 1 | 22 | 6 | 35 | 14 | 10 | 0 | 0 | 0 | 0 | 12 | 9 | 0 | 2

Reference: article PMC5540273 (PLoS ONE, 2017)
